SMILES strings stand for the structures. Calls of active or inactive are those of the source. Unless noted, how the calls were made is not given here.

In assay [1] the test system is Wnt5a (protein binding on small-molecule microarray). The assay can be described thus: small molecules binding Wnt5a protein – biophysical, small-molecule microarray, 635/667 nm fluorescence, primary screen (AID 1142).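 Further: fluorescence read at 667 nm with signal to noise per printed feature.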 The following applies: 635 nm fluorescence, higher = more signal.
The nature of assay [2]: ATP-based viability of Huh7 replicon cells – cell-based, CellTiter-Glo luminescence, basal, 48 h, cytotoxicity control for HCV replication inhibitor project, primary screen (AID 1143).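 Further: Huh7 hepatoma cells carrying a hepatitis C replication reporter with no stimulus; test concentration not given here.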 The following applies: higher = more signal, called active from +8 up or from −8 down. Background: A replicon is a self-replicating genome or part of one, used to study replication in cells.
The nature of assay [3]: Pseudomonas biofilm growth suppression – PAO1 strain, BacTiter-Glo luminescence, LB-PBS, primary screen (AID 1144). The settings on record: P. aeruginosa PAO1 biofilm, 12 h, higher = more signal.
Assay [4] in a line: basal CRE-LacZ reporter activity in PC12 – cell-based, unstimulated, primary screen (AID 1145). The following applies: no forskolin, luminescence, 4.5 h, higher = more signal, called active from +8 up or from −8 down.
Assay [5] can be described thus: forskolin-driven CRE-LacZ activity in PC12 – cell-based, CRE-LacZ reporter, forskolin-stimulated, primary screen (AID 1146).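 Further: PC12 cells with 6xCRE LacZ reporter stimulated by forskolin 10 µM; beta-galactosidase reporter signal reflecting CREB driven transcription.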 The following applies: luminescence, 4.5 h, higher = more signal, called active from +8 up or from −8 down.
Assay [6] has as its target Streptavidin (Streptomyces avidinii) (UniProt P22629). The experiment in a line: compounds binding control protein streptavidin – biophysical, small-molecule microarray, 635/667 nm fluorescence, artefact control for SMM compound annotation, primary screen (AID 1147).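 Further: signal reflects streptavidin binding to arrayed compounds as a control protein.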 The settings on record: higher = more signal.
Assay [7] in a line: probe aInhba binding on compound microarray – biochemical, small-molecule microarray, 635/667 nm fluorescence, primary screen (AID 1148).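 Further: score merges 667nm spot fluorescence with signal-to-noise for antibody binding to printed compounds.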 The following applies: higher = more signal.
Assay [8] addresses Torsin-1A (Homo sapiens) (UniProt O14656). The experiment in a line: TOR1A wild-type binding on microarray – cell lysate, small-molecule microarray, lysate, 635/667 nm, primary screen (AID 1149). The settings on record: COS7 hTOR1A-WT lysate, 635 nm fluorescence, higher = more signal.
Assay [9] shares this target. The assay can be described thus: torsin A mutant lysate binding on microarrays – cell lysate, small-molecule microarray, COS7 lysate, 635/667 nm fluorescence, primary screen (AID 1150).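 Further: score pools 667 nm emission and signal to noise measuring lysate protein binding.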 The following applies: COS7 hTOR1A mutant lysate, 635 nm fluorescence, higher = more signal.
In assay [10] the test system is Sonic hedgehog protein (Shh). The assay can be described thus: Sonic hedgehog microarray binding compounds – biochemical, small-molecule microarray, 635/667 nm fluorescence, primary screen (AID 1151).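 Further: Shh protein binding to compounds spotted on small-molecule microarray slides; score combines spot fluorescence intensity with signal-to-noise across triplicate slides.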 The following applies: 635 nm fluorescence, higher = more signal.
Assay [11] is described as follows: optical density shifts of acrAB sulA E. coli – strain DRC41, OD650, 48 h, E. coli filamentation inducer project, primary screen (AID 1152).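 Further: E. coli MC1000 strain DRC41 lacking acrAB efflux pump and sulA.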 The following applies: higher = more signal, called active from +8 up or from −8 down.
A short description of assay [12]: probe aLefty1 binding on compound microarray – biochemical, small-molecule microarray, 635/667 nm fluorescence, primary screen (AID 1153).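 Further: score merges spot fluorescence with signal-to-noise ratio from the scanned slide images.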 The settings on record: higher = more signal.
A short description of assay [13]: plasmodial surface anion channel blockers, osmotic lysis – cell-based, P. falciparum Indochina, OD700, 1 h, primary screen (AID 1154). The following applies: P. falciparum Indochina infected RBC osmotic lysis, higher = more signal, called active from +8 up or from −8 down.
The nature of assay [14]: plasmodial surface anion channel blockers, osmotic lysis – cell-based, P. falciparum Indochina, OD700, 2 h, primary screen (AID 1155).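 Further: lysis reports solute entry through the parasite surface anion channel PSAC.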 The settings on record: P. falciparum Indochina infected erythrocytes, higher = more signal, called active from +8 up or from −8 down.
The nature of assay [15]: changes in parasitized red cell lysis, either direction – P. falciparum Indochina, OD700, 3 h, PSAC antagonist project, primary screen (AID 1156). The settings on record: P. falciparum-infected erythrocytes, osmotic lysis, higher = more signal, called active from +8 up or from −8 down.
Assay [16] in a line: plasmodial surface anion channel blockers, osmotic lysis – cell-based, P. falciparum Indochina, OD700, 18 h, primary screen (AID 1157). The following applies: P. falciparum Indochina infected erythrocytes, osmotic lysis OD700, 18 h; higher = more signal, called active from +8 up or from −8 down.
The nature of assay [17]: S6 kinase pathway phospho-S6 level changes – cell-based, A549, cytoblot, luminescence, serum-stimulated, primary screen (AID 1158).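 Further: serum-stimulated A549 lung adenocarcinoma cells; signal is phosphorylated S6 detected by cytoblot immunostaining with HRP secondary.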 The settings on record: 5 h, higher = more signal.
Assay [18] concerns the target NADPH oxidase 2 (Homo sapiens) (UniProt P04839). The experiment in a line: compounds shifting NOX2 Amplex Red fluorescence – cell-based, HEK293-NOX2, PMA-stimulated, NOX inhibitor project, primary screen (AID 1159). Further: test concentration not given here. The following applies: 45 min, higher = more signal, called active from +8 up or from −8 down.
The target in assay [19] is NADPH oxidase 4 (Homo sapiens) (UniProt Q9NPH5). The assay can be described thus: compounds shifting NOX4 Amplex Red fluorescence – cell-based, HEK293-NOX4, tetracycline-induced, NOX inhibitor project, primary screen (AID 1160). The settings on record: HEK293-NOX4, Amplex Red H2O2 fluorescence, 45 min; higher = more signal, called active from +8 up or from −8 down.
NADPH oxidase 4 (Homo sapiens), sequence (Q9NPH5 whole entry, looked up): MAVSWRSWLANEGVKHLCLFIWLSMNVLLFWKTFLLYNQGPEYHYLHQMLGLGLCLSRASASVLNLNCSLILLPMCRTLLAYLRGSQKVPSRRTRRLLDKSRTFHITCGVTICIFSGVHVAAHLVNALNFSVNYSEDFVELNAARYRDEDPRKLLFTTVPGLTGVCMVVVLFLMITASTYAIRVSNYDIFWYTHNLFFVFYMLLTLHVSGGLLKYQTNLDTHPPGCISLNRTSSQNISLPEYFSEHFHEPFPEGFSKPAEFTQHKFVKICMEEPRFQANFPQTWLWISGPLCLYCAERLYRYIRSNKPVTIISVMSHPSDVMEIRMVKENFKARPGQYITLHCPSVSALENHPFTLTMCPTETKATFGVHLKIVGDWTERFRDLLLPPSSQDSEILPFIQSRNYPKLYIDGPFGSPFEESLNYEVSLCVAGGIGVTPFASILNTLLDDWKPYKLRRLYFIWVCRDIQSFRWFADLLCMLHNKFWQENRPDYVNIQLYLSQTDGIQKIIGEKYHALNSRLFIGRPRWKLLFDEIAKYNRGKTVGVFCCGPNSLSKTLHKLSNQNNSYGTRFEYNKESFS
For assay [20], the target named is NADPH oxidase 5 (Homo sapiens) (UniProt Q96PH1). The assay can be described thus: compounds shifting NOX5 Amplex Red fluorescence – cell-based, HEK293-NOX5, NOX inhibitor project, primary screen (AID 1161). The settings on record: HEK293-NOX5, ionomycin, 45 min, higher = more signal.
NADPH oxidase 5 (Homo sapiens), sequence (Q96PH1 whole entry, looked up): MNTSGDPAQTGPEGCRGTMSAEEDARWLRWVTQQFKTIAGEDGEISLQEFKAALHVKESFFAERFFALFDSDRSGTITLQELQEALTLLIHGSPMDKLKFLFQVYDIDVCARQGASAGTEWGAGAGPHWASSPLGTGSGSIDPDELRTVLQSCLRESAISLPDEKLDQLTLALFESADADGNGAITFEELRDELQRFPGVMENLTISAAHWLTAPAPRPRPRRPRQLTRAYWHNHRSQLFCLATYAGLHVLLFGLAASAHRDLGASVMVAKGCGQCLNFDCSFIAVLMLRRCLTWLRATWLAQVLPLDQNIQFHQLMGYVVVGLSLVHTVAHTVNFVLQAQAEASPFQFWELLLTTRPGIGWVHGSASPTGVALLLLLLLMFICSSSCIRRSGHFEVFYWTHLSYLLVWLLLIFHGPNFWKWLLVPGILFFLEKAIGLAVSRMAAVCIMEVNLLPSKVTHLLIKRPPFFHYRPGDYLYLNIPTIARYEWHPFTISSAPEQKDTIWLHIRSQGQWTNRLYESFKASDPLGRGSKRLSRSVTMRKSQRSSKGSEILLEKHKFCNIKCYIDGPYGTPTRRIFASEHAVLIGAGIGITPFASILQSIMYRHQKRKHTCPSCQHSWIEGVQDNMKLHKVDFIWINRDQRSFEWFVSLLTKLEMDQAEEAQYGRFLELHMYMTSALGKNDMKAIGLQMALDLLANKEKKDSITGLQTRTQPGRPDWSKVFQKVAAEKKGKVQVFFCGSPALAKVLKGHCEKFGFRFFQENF

NADPH oxidase 2 (Homo sapiens), sequence (P04839 whole entry, looked up): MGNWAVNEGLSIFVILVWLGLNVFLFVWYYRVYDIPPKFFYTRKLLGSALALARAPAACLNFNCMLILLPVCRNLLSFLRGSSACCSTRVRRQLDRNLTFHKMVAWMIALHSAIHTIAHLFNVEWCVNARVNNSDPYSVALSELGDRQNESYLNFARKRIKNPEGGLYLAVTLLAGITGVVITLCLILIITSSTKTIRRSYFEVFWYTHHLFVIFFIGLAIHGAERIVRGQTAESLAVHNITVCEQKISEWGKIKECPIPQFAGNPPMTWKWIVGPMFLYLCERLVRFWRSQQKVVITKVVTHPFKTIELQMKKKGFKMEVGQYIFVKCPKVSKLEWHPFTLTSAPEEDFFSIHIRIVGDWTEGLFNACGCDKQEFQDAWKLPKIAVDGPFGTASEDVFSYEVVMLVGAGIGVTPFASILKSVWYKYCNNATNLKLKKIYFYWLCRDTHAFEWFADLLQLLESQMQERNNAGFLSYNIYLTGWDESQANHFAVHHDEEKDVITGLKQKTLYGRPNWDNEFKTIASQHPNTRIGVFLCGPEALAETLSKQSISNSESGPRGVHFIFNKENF
Torsin-1A (Homo sapiens), sequence (O14656 whole entry, looked up): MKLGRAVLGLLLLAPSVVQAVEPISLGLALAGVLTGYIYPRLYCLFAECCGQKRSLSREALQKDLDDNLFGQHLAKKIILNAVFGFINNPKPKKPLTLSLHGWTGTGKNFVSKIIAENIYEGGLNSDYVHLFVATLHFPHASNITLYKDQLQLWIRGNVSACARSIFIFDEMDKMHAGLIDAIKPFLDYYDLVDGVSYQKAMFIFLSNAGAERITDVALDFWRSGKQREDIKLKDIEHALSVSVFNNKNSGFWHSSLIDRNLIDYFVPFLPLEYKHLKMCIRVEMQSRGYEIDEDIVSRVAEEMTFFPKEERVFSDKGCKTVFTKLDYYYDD
Streptavidin (Streptomyces avidinii), sequence (P22629 whole entry, looked up): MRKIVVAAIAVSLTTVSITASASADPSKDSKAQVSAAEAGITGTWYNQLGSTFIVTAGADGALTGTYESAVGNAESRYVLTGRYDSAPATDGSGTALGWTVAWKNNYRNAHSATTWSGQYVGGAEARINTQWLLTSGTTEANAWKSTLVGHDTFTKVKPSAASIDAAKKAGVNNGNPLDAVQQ

With `COCC#Cc1ccc([C@@H]2N[C@H](C(=O)O)CC[C@H]2C)cc1`, the composite z-score in assay [1] was -0.0223; in assay [6] it was 0.0402; in assay [7], -0.024; with Torsin-1A (Homo sapiens) [8] it was 0.24; with Torsin-1A (Homo sapiens) [9], 0.0923; in [10], 0.742. In assay [12], this compound yielded a composite z-score of -0.194. The z-score in assay [2] was -1.23 (inactive); in [3], -1.73 (inactive); in assay [4] it was -0.0755 (inactive); in [5] it was -1.56 (inactive); in [11] it was -0.0799 (inactive); in assay [13] it was -0.398 (inactive). For the same compound, the z-score in assay [14] was -0.478 (inactive); in [15] it was -0.571 (inactive); in assay [16] it was -0.867 (inactive); in [17], 2.16; in [18] it was -2.01 (inactive); in assay [19] it was 0.301 (inactive). The z-score in assay [20] was 0.723.

Turning to `COC(=O)[C@@H]1CC[C@H](C)[C@@H](c2ccc(Br)cc2)N1C[C@H](O)CN=[N+]=[N-]`, the composite z-score in assay [1] was -0.106; in assay [6] it was 0.127; in assay [7] it was -0.05; in the assay with Torsin-1A (Homo sapiens) [8], 0.386; with Torsin-1A (Homo sapiens) [9], 0.827; in assay [10], 0.26. This compound also yielded a composite z-score in assay [12] of 0.181. The z-score in assay [2] is -0.999 (inactive); in assay [3] it was -1.5 (inactive); in [4], -0.522 (inactive); in assay [5] it was -0.369 (inactive); in assay [11] it was -0.972 (inactive); in [13] it was 1.04 (inactive). The z-score in [14] was 0.852 (inactive); in assay [15], 0.48 (inactive); in assay [16], 0.541 (inactive); in [17], 0.928; in assay [18] it was -0.855 (inactive); in [19] it was -1.08 (inactive). Further, the z-score in assay [20] was -0.0951.

For `CCOC(=O)NN=C1C[C@@H](O)[C@@H](O)[C@@H]2[C@@H]3C(=O)N(CC)C(=O)[C@@H]3CC[C@H]12`, the composite z-score was 0.0375 in assay [1]; 0.0571 in assay [6]; -0.252 in assay [7]; 0.399 in the assay with Torsin-1A (Homo sapiens) [8]; 0.441 in the assay with Torsin-1A (Homo sapiens) [9]; 0.0046 in [10]. The same compound had a composite z-score in assay [12] of -0.286. Moreover, the z-score in [2] was 0.383 (inactive); in assay [3], 0.345 (inactive); in assay [4] it was -0.656 (inactive); in assay [5], -0.628 (inactive); in assay [11] it was 0.539 (inactive); in [13] it was -0.259 (inactive). Moreover, the z-score was 0.072 (inactive) in [14]; -0.466 (inactive) in assay [15]; 0.182 (inactive) in assay [16]; -0.404 in assay [17]; -1.28 (inactive) in assay [18]; 0.199 (inactive) in [19]. Besides, the z-score in assay [20] was 0.534.

Consider `C[C@H]1CC[C@@H](C(=O)O)N[C@@H]1c1cccc(N2CCCC2=O)c1`, for which the composite z-score in [1] was 0.0767; in assay [6], -0.0712; in [7], -0.134; with Torsin-1A (Homo sapiens) [8], 0.203; in the assay with Torsin-1A (Homo sapiens) [9] it was 0.286; in assay [10] it was 0.189. In addition, the composite z-score in [12] is -0.103. Also, the z-score was 0.0659 (inactive) in [2]; -0.43 (inactive) in assay [3]; -0.437 (inactive) in assay [4]; -1.1 (inactive) in assay [5]; 1.04 (inactive) in [11]; 0.162 (inactive) in [13]. In addition, the z-score in assay [14] is 0.677 (inactive); in assay [15], 0.121 (inactive); in assay [16], 0.125 (inactive); in [17] it was 0.42; in [18], -0.207 (inactive); in assay [19], 0.00437 (inactive). Also, the z-score in assay [20] came out at 0.682.

For the origin of these results see PubChem BioAssay.
